Data on five compounds can be found in PubChem BioAssay.

Inconclusive results are not listed. The source made the active and inactive calls. Cut-off read from the data, not from the text of the source, unless noted: active = percent of DMSO control GFP below about 86%; inactive = the rest, inconclusive results apart.

A short description of assay [1]: yeast TOR pathway RPL19A-GFP modulators, primary screen, cell-based, S. cerevisiae, multiplex flow cytometry (AID 1862).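 Note: lower values mimic rapamycin by blocking the RPL19A rise seen in DMSO cells.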 The note with it: S. cerevisiae RPL19A-GFP strain, flow cytometry fluorescence, 3 h; at 10 µM; stronger effect = lower value. (In flow cytometry, cells or beads pass a laser one at a time.)
The nature of assay [2]: modulators of MEP2-GFP levels in yeast, primary screen, S. cerevisiae, multiplex flow cytometry (AID 1867;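 active = GFP response, as percent of the DMSO control, above the screen-wide mean plus 3 SD, about 139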;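 note: median GFP channel fluorescence of barcode-gated MEP2-GFP cells measured by flow cytometry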). The note with it: S. cerevisiae MEP2-GFP strain, 3 h, at 10 µM, stronger effect = higher value, 100% means same as DMSO wells.
Assay [3] in a line: modulators of CIT2-GFP expression in yeast, primary screen, S. cerevisiae, GFP fusion, multiplex flow cytometry (AID 1870;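 active = percent response above a set limit, the screen-wide mean plus 3 SD, cut at about 130% in these data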;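 note: barcoded CIT2-GFP strain pooled with four other GFP strains with rapamycin as positive control; median GFP fluorescence per well over plate mean of DMSO wells so 100% = DMSO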). The note with it: 3 h, at 10 µM, stronger effect = higher value.
Assay [4] can be described thus: modulators of LAP4-GFP expression in yeast, primary screen, S. cerevisiae, multiplex flow cytometry (AID 1873;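 active = GFP signal, as percent of the solvent control, above the screen mean plus 3 SD, about 149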). The note with it: 3 h, at 10 µM, stronger effect = higher value.
Assay [5] in a line: modulators of AGP1-GFP expression in yeast TOR pathway, primary screen, cell-based, multiplex flow cytometry, S. cerevisiae (AID 1887;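 active = GFP signal above the screen-wide mean plus 3 SD, that is over about 124.5% of the solvent control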;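 note: AGP1-GFP fusion strain of S. cerevisiae within a five-strain barcoded multiplex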). The note with it: 3 h, at 10 µM, stronger effect = higher value.
Assay [6] in a line: inhibitors of CD8+ T cell-vesicle binding, pilot screen, LFA-1/ICAM-1 modulator project, MLPCN validation set, flow cytometry (AID 2523;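 active = response below a set limit, under 55% cells CD8-positive and vesicle-bound, and CD8 cells' 90th-percentile brightness under 279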;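 for vesicle binding response: mean PE anti-B7-1 fluorescence of CD8+ cells relative to row control; 100% = QL9-loaded vesicles with DMSO vehicle in the same plate row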). The note with it: 2C mouse CD8+ T cells, at 7 µM, stronger effect = lower value; double positive events: measured here: CD8+/vesicle+ event percentage.
Assay [7] has as its target Integrin beta-1 (Homo sapiens) + Integrin alpha-4 (Homo sapiens) (UniProt P13612+P05556). Kind of assay: inhibition of HUTS-21 binding to VLA-4, pilot screen, VLA-4 allosteric modulator project, U937 cells, HUTS-21 mAb, flow cytometry, validation set (AID 2674;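 active = inhibition above 50%, about 3 SD of the validation set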;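 note: antibody binding induced by the VLA-4 ligand LDV present at three times its Kd; 0% = LDV ligand with antibody and no compound and 100% = antibody without LDV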). The note with it: HUTS-21 LIBS mAb binding, at 6.7 µM, stronger effect = higher value, binding induced by LDV ligand.
Assay [8] can be described thus: superoxide lowering in aged yeast cells, pilot screen, validation compound set (AID 2706;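 active = superoxide response below 65% of plate, a cut near 3 SD across the whole screen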;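 note: yeast exposed to compound for one week at 30 degrees C before staining; 100% = mean of all compound wells on the same plate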). Particulars: S. cerevisiae aging, superoxide DHE fluorescence; at 10 µM; stronger effect = lower value.
Assay [9] has as its target Beta-adrenergic receptor kinase 1 (Homo sapiens) (UniProt P25098). Kind of assay: GRK2 binders displacing RNA aptamer, biochemical, validation, human GRK2, bead flow cytometry (AID 488806;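 active = aptamer binding inhibition above 30%, about 3 SD of noise from non-fluorescent compounds; inactive = inhibition at or below 30%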). The note with it: bead-bound GRK2, FAM-aptamer displacement, at 10 µM, stronger effect = higher value.
Assay [10] addresses Beta-2 adrenergic receptor (Homo sapiens) (UniProt P07550). Kind of assay: beta2AR agonists driving receptor internalization, pilot screen, cell-based, FAP fluorogen, flow cytometry, validation set (AID 504459;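 active = percent response above 42, roughly 3 SD of non-fluorescent test compounds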;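 note: agonist-driven loss of surface beta2AR via internalization measured by FAP dye flow cytometry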). Particulars: Am2.2-beta2AR cells, FAP surface receptor flow cytometry; at 10 µM; stronger effect = higher value.
In assay [11] the target is AP-2 complex subunit beta (Homo sapiens) (UniProt P63010). Kind of assay: inhibitors of arrestin peptide binding to AP2, pilot screen, biochemical, validation set, GST-AP2 beads, flow cytometry (AID 504541;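 active = inhibition above 54%, about 3 SD of non-fluorescent compounds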;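 note: AP2 carries R879A mutation and is captured from E. coli lysate; bead-bound FITC arrestin peptide fluorescence measuring arrestin peptide binding to AP2; 0% = DMSO wells and 100% = excess unlabeled arrestin peptide control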). The note with it: FITC arrestin peptide, at 10 µM, stronger effect = higher value, AP2 beta2 appendage fragment, R879A mutant.
Assay [12] can be described thus: yeast V-ATPase proton transport modulators, S. cerevisiae, pHLuorin, HTS validation (AID 504600; in the data active = response above about 15%;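 note: plate controls were DMSO for no effect and reference compound for full effect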). Particulars: S. cerevisiae pHLuorin cytosolic pH, at 10 µM, stronger effect = higher value.
For assay [13], the system named is anti-desmoglein-3 scFv antibody binding to human DSG3. Kind of assay: inhibitors of anti-DSG3 scFv binding to DSG3, pilot screen, biochemical, validation compound set, bead-based, flow cytometry (AID 588368;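 active = binding below the plate cutoff, the plate median minus 3 SD, with a reading above zero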;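 note: signal is the median channel fluorescence of bead-bound GFP antibody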). Particulars: Protein G beads, DSG3-Fc, scFv-GFP binding, at 10 µM, stronger effect = lower value.
Assay [14] in a line: inhibitors of fungal efflux pumps CDR1, CDR2, MDR1, pilot screen, validation compound set, multiplex, phenotypic (AID 588506;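 active = efflux inhibition above 0.42, the validation set average plus 4 SD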;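 note: Nile Red retained in cells so higher fluorescence means more efflux inhibition; 0 = negative control wells and 1 = enniatin B 25 µM full block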). The note with it: S. cerevisiae pump-expressing triplex, Nile Red efflux flow cytometry; at 10 µM; stronger effect = higher value; the pumps come from Candida albicans.
The target of assay [15] is ATP-binding cassette sub-family B member 6 (Homo sapiens) (UniProt Q9NP58). Description: ABCB6 transporter inhibitors, pilot screen, K562-ABCB6 cells, flow cytometry, validation set (AID 588550;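 active = inhibition above the screen-wide mean plus 3 SD, about 51%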;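 note: 0% = DMSO wells and 100% = benzethonium chloride 70 µM positive control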). Particulars: K562-ABCB6 porphyrin accumulation, 1 h, at 10 µM, stronger effect = higher value.
The nature of assay [16]: promoters of myeloid differentiation in arrested cells, primary screen, cell-based, GFP/MAC1 double positive, flow cytometry, validation set (AID 588685;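 active = differentiation response of at least 50%, scaled between solvent and reference control, from cells with both markers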;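 note: compound exposure lasts four days before antibody staining and flow analysis; 0% = DMSO wells and 100% = 5 µM fulvestrant positive control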). The note with it: ER-HoxA9 marrow cells, stronger effect = higher value, normalized: vehicle 0, fulvestrant 100.

ATP-binding cassette sub-family B member 6 (Homo sapiens), sequence (Q9NP58 whole entry, looked up): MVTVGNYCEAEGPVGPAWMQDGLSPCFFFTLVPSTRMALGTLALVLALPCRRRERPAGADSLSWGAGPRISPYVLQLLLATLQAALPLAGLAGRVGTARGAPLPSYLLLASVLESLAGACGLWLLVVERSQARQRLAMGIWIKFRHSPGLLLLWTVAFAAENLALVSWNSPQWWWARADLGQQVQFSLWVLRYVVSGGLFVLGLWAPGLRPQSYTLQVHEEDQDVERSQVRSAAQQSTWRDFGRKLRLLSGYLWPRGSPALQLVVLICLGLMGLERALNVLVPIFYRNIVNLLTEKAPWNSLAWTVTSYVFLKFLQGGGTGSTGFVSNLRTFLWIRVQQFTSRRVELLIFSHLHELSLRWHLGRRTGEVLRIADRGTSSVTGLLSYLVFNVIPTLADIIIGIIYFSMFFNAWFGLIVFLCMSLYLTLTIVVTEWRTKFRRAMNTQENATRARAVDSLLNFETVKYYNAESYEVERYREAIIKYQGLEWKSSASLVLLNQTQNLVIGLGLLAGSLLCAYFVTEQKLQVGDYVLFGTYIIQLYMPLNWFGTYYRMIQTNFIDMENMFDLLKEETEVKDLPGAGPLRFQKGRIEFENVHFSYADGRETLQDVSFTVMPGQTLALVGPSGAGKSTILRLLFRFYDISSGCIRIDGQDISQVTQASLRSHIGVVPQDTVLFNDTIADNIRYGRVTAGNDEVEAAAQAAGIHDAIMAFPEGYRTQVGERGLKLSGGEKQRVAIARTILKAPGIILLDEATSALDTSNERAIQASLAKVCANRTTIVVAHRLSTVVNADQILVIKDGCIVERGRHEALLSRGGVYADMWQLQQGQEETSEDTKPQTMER
Beta-2 adrenergic receptor (Homo sapiens), sequence (P07550 whole entry, looked up): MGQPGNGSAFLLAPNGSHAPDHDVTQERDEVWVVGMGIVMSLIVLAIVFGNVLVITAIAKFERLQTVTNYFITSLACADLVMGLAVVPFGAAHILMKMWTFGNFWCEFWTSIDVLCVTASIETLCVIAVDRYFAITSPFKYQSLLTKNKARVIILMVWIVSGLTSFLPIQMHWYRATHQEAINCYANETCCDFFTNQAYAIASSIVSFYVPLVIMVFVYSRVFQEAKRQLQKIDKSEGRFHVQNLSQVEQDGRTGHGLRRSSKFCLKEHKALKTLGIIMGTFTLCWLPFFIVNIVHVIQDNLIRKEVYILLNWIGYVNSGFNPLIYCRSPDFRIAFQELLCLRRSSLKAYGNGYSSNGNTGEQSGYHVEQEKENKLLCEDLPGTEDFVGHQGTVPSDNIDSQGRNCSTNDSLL
Beta-adrenergic receptor kinase 1 (Homo sapiens), sequence (P25098 whole entry, looked up): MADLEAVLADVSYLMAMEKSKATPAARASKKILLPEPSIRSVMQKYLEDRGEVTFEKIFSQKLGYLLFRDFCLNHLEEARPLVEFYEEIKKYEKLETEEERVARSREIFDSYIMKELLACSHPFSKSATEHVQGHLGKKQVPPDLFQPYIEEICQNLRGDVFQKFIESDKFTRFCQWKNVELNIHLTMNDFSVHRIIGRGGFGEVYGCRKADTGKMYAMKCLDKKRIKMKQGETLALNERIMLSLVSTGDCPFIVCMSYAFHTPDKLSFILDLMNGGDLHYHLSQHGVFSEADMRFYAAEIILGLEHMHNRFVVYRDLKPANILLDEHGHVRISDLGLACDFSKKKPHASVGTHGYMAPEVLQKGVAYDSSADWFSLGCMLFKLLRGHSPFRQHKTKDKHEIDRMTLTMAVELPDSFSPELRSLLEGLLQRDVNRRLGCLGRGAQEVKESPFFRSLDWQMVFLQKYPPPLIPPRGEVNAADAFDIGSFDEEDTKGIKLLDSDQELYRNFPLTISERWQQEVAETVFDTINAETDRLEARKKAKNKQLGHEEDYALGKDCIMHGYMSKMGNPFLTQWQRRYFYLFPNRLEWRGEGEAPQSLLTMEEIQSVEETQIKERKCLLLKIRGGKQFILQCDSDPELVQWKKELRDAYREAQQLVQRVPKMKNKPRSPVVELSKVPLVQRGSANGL
Integrin beta-1 (Homo sapiens) + Integrin alpha-4 (Homo sapiens), sequence (P05556 whole entry, looked up): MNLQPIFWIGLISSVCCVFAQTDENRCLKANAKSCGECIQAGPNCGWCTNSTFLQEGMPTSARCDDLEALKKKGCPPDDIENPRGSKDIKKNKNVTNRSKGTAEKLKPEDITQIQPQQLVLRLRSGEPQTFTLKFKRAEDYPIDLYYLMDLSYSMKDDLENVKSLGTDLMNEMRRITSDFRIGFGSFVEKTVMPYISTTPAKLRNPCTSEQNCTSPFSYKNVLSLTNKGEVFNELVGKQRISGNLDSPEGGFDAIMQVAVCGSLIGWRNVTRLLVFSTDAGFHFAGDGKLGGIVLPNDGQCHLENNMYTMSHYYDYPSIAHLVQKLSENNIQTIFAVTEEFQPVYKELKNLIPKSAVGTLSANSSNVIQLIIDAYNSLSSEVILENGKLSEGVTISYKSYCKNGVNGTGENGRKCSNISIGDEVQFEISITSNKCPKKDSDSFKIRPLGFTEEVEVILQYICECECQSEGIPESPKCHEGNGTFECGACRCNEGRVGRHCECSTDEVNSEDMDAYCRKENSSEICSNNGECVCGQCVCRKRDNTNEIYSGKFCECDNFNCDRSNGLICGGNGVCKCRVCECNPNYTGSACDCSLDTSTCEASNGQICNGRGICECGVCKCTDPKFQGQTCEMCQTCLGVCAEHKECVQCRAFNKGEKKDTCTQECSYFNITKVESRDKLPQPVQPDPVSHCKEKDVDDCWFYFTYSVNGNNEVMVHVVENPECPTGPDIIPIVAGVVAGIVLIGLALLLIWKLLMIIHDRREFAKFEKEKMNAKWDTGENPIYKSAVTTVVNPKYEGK
Integrin beta-1 (Homo sapiens) + Integrin alpha-4 (Homo sapiens), sequence (P13612 whole entry, looked up): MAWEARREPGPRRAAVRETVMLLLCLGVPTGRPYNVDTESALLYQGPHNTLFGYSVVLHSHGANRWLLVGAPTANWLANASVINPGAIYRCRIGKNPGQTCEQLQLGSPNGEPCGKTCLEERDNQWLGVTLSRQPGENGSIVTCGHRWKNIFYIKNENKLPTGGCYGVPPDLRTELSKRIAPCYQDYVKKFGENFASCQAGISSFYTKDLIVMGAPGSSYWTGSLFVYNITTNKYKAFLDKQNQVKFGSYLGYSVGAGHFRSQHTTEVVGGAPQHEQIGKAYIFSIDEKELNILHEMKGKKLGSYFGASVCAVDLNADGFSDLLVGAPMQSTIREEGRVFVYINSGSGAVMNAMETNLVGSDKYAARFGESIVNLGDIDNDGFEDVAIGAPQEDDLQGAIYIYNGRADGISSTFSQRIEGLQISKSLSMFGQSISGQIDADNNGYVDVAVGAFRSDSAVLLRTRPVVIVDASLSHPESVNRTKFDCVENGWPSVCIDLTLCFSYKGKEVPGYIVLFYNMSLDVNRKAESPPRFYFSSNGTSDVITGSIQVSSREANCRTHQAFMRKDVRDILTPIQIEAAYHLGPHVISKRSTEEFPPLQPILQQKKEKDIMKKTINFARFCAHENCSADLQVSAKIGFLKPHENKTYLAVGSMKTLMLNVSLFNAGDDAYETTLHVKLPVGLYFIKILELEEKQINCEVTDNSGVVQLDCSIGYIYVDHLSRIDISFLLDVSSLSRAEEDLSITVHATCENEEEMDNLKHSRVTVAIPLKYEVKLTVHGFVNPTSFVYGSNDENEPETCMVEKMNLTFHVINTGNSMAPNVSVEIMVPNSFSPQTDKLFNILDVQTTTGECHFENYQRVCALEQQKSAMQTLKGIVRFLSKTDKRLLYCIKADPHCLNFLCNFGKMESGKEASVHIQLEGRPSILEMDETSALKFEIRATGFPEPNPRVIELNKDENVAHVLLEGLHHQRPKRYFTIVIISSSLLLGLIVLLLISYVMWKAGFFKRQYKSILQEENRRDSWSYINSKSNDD
AP-2 complex subunit beta (Homo sapiens), sequence (P63010 whole entry, looked up, the tested form may be a part, one chain of several): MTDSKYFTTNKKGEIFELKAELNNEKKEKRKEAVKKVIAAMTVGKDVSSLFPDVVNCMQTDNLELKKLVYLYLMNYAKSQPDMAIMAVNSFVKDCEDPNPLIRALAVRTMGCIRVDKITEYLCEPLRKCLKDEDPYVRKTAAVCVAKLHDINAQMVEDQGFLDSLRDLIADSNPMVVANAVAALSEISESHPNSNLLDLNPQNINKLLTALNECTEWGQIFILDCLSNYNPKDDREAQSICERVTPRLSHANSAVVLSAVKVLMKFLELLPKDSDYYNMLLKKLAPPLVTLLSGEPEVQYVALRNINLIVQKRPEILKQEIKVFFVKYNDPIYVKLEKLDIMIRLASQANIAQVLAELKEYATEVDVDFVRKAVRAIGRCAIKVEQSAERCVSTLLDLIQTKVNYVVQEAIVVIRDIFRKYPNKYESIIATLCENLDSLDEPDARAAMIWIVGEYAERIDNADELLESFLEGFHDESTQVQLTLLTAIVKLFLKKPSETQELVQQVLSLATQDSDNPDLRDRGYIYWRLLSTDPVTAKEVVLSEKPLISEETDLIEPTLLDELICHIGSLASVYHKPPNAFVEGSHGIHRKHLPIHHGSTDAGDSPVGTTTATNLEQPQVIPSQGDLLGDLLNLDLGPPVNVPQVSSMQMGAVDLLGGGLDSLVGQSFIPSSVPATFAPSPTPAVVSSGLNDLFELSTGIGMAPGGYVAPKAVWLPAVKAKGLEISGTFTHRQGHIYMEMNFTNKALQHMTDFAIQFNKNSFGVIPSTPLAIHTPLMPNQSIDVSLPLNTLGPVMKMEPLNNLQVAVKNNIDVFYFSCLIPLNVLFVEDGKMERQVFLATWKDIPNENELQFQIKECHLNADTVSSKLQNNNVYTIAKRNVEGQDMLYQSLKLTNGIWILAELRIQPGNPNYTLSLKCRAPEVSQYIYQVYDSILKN

As usually defined, the inhibition is the drop in the measured response relative to a control, in per cent. For `CCOc1ncnc2c1[nH]c1ccccc12`, the percent of DMSO control GFP in [1] is 99.7% (inactive). The GFP response vs DMSO was 98.5% (inactive) in assay [2] and 88% (inactive) in assay [4]. Further, the percent response of DMSO control in [3] is 104% (inactive). Further, the GFP response, % of DMSO in [5] is 85.7% (inactive). This compound registered a double positive events in [6] of 52.2%. Also, the vesicle binding response in assay [6] was 354% (inactive). Also, the inhibition in [7] was -8.62% (inactive); in [11], -7.64% (inactive); in assay [15] it was 8% (inactive). The superoxide response (% of plate) in assay [8] is 101% (inactive). The aptamer binding inhibition in [9] was 4% (inactive). The response in assay [10] is 14.8% (inactive); in assay [12] it was 19.2% (active). In addition, the binding (% of control) in assay [13] was 98.9% (inactive). Besides, the efflux inhibition (fraction of control) in assay [14] was 0.01 (inactive). For the same compound, the differentiation response in [16] was -31.2% (inactive).
As for `CCOC(=O)C(=O)N1CCN(c2ccccc2OC)CC1`, the percent of DMSO control GFP in assay [1] is 97.9% (inactive). Besides, the GFP response vs DMSO in [2] was 112% (inactive); in [4], 94.8% (inactive). In assay [3], the percent response of DMSO control is 98.6% (inactive). The GFP response, % of DMSO in assay [5] was 104% (inactive). In [6], the double positive events was 64.7%. The vesicle binding response in assay [6] is 175% (inactive). In addition, the figures for the inhibition in assay [7], in assay [11] and in [15] were -9.13% (inactive), 14.2% (inactive) and 7% (inactive), respectively. Besides, in assay [8], the superoxide response (% of plate) is 98% (inactive). The aptamer binding inhibition in assay [9] was 3% (inactive). The response in assay [10] was 3.6% (inactive); in assay [12] it was -4.83% (inactive). For the same compound, in [13], the binding (% of control) was 102% (inactive). Moreover, the efflux inhibition (fraction of control) in assay [14] was -0.125 (inactive). Moreover, the differentiation response in assay [16] is -8.96% (inactive).
Take `O=C(NCc1ccc(N2CCCC2=O)cc1)c1ccc(F)cc1`: the percent of DMSO control GFP in assay [1] was 103% (inactive). For the same compound, the GFP response vs DMSO in [2] was 106% (inactive); in assay [4] it was 99.5% (inactive). Further, in [3], the percent response of DMSO control was 100% (inactive). The GFP response, % of DMSO in [5] is 116% (inactive). The compound further showed a double positive events in [6] of 62.5%. The vesicle binding response in [6] was 211% (inactive). In addition, the figures for the inhibition in assay [7], in assay [11] and in assay [15] were 17.6% (inactive), 6.32% (inactive) and 2% (inactive), respectively. For the same compound, in [8], the superoxide response (% of plate) was 101% (inactive). Further, in assay [9], the aptamer binding inhibition was 3% (inactive). Further, the response in [10] is -6.33% (inactive); in assay [12], -1.49% (inactive). Further, the binding (% of control) in assay [13] is 107% (inactive). In assay [14], the efflux inhibition (fraction of control) is -0.04 (inactive). Moreover, the differentiation response in assay [16] was 1.91% (inactive).
For the compound `Cc1ccc2c(c1)C1CN(C)CCC1N2S(=O)(=O)c1ccc(Oc2ccc([N+](=O)[O-])cc2)cc1` (stereo not given), the percent of DMSO control GFP in [1] is 104% (inactive). In addition, the GFP response vs DMSO in assay [2] was 103% (inactive); in [4] it was 91.5% (inactive). Besides, the percent response of DMSO control in assay [3] is 106% (inactive). Besides, the GFP response, % of DMSO in assay [5] is 97% (inactive). This compound also returned a double positive events in assay [6] of 56.7%. Moreover, in assay [6], the vesicle binding response is 153% (inactive). The figures for the inhibition in [7], in [11] and in [15] were 2.93% (inactive), -1.46% (inactive) and -4% (inactive), respectively. The superoxide response (% of plate) in [8] was 97.8% (inactive). Further, in assay [9], the aptamer binding inhibition is -7% (inactive). For the same compound, the response is 25.2% (inactive) in assay [10] and 10.4% (inactive) in assay [12]. Further, the binding (% of control) in assay [13] was 105% (inactive). Also, the efflux inhibition (fraction of control) in [14] is 0.085 (inactive). Further, in assay [16], the differentiation response is -14.8% (inactive).
With `c1ccc(Cn2nnc3cnccc32)cc1`, the percent of DMSO control GFP in assay [1] was 104% (inactive). For the same compound, the GFP response vs DMSO is 101% (inactive) in assay [2] and 106% (inactive) in assay [4]. In addition, the percent response of DMSO control in assay [3] is 104% (inactive). Also, in [5], the GFP response, % of DMSO is 107% (inactive). Moreover, the double positive events in assay [6] is 57.9%. For the same compound, the vesicle binding response in [6] was 67.8% (inactive). The inhibition in [7] was 4.27% (inactive); in assay [11], -12.1% (inactive); in assay [15], 9% (inactive). Also, in assay [8], the superoxide response (% of plate) was 113% (inactive). Also, in assay [9], the aptamer binding inhibition was 2% (inactive). Besides, the response in [10] is 0.22% (inactive); in assay [12] it was 0.84% (inactive). In addition, in [13], the binding (% of control) is 102% (inactive). Moreover, the efflux inhibition (fraction of control) in [14] was 0.33 (inactive). Moreover, the differentiation response in assay [16] was -10.4% (inactive).
